# Source: PubChem (National Center for Advancing Translational Sciences (NCATS))
# HT1080 IDH1KD tx – HT-1080 IDH1 knockdown cell toxicity (counter line); HT-1080 IDH1 knockdown viability, ATP luminescence, 48 h; Potency, µM (titrated, usually from 46.1 µM), for the others: at the highest dose activity, negative = toxicity, most hits filed as cytotoxic; 2% of 360,000 active; AID 686971;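 note: potency is the fitted concentration of half-maximal effect; 0% = DMSO wells and -100% = cell-free medium wells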
#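 Using the IDH1-knockdown HT-1080 line run in the same batch and compound series as the NT line, viability after 48 h at 37 °C was determined by CellTiter-Glo luminescence and expressed as % activity.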
# HT1080NT lethal – kills 2HG-producing HT-1080-NT fibrosarcoma cells; 1.6% of 360,000 active; Potency, µM (doses to about 46.1 µM), for inactives: at the highest dose activity, negative = less viability, hits mostly cytotoxic; HT-1080-NT fibrosarcoma viability, CellTiter-Glo ATP luminescence, 48 h;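 note: NT is the 2HG producing partner of a matched IDH1 knockdown line; potency is the fitted concentration of half-maximal effect; 0% = DMSO-treated cells and -100% = media-only wells without cells; nearly all actives have a fitted effect of over 55% in size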
#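 Read-out is CellTiter-Glo luminescence after 10 minutes at room temperature, following 48 hours' compound treatment of HT-1080-NT cells (750 cells/well, RPMI, 5% FBS, 37 degrees C).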
# TDP1 cell noCPT – qHTS for Inhibitors of human tyrosyl-DNA phosphodiesterase 1 (TDP1): qHTS in cells in absence of CPT. DT40 Tdp1-/- hTDP1 cells, no CPT, ATP luminescence, 48 h. Potency, µM (series often up to 46.2 µM), for the others: at the top dose activity change, negative = growth inhibition, hits mostly inhibitors. 15% of 420,000 active. AID 686978, 2013; note: potency is the fitted concentration of half-maximal effect; nearly all actives have a fitted effect of over 55% in size
#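 A cellular qHTS used chicken DT40 cells lacking endogenous Tdp1 but carrying stably transfected human TDP1. Compounds were applied without camptothecin, and cell growth kinetics were judged by ATP-dependent luminescence after ≥48 hr.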
# TDP1 cell CPT – growth inhibition of DT40 Tdp1-/-;hTDP1 cells with camptothecin (screen for TDP1 inhibitors); chicken DT40 Tdp1-/-;hTDP1 cells + 20 nM CPT, ATP luminescence, 48 h; Potency, µM (highest dose often 46.2 µM), for inactives: top-dose activity change, negative = growth inhibition, most hits filed as inhibitors; 12% of 420,000 active; AID 686979; note: potency is the fitted concentration of half-maximal effect; nearly all actives have a fitted effect of over 55% in size
#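 Chicken DT40 Tdp1-/- cells complemented with human TDP1, 400 cells/well, exposed to compounds plus 20 nM camptothecin for at least 48 h at 37 C; viability read as ATP content by CellTiter-Glo luminescence.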
# IL1B secr inh – inhibitors of inflammasome signaling (IL-1 beta secretion); THP-1 LPS/ATP IL-1B secretion, AlphaLISA, 16 h; hits give low values; activity change, % at 57.5 µM; 4.7% of 360,000 active; AID 743279; in the data active = activity change below about -50%; inconclusive = mostly about -30% to -49%
#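 THP-1 cells pretreated 1 hr with compounds (up to 57.5 uM final), then stimulated with LPS (250 ng/mL final) plus ATP (1.25 mM final); secreted IL-1B measured by AlphaLISA after 16 hr, decreased signal indicating inhibition.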
# Numbers without * were called inactive; ? = inconclusive; nt = no result given; [ ] = dose if it differs, or a comment. Only some compounds are listed: those with a hit (about 19% of all), similar ones and a draw of the others. Unless noted, calls come from the whole dose curve; as a rule, active = well fitted curve in the direction sought with a large enough effect; inconclusive = small, poorly fitted or top-dose-only effect, or another doubt; inactive = no such curve, though single readings can be large; an effect the other way counts as inactive or inconclusive. Unless noted, % is set by controls: 0 for no effect and ±100 for the full control effect.
SMILES,HT1080 IDH1KD tx,HT1080NT lethal,TDP1 cell noCPT,TDP1 cell CPT,IL1B secr inh
COc1cccc(NC(=O)C(=O)c2cn(CC(=O)N3CCCC3)c3ccccc23)c1,-12%,-9%,?,?,?
CCCC(=O)NC(=S)Nc1ccc(NC(=O)C(C)C)c(OC)c1,-2%,-3%,-5%,1%,12
CCN1CCN(Cc2ccc(NC(=O)c3ccc(C)c(NC(=O)c4csc(-c5ccncc5)n4)c3)cc2C(F)(F)F)CC1,?,?,23µM*,16µM*,0
C[C@H](CO)N1C[C@H](C)[C@@H](CN(C)S(=O)(=O)c2ccc(-c3ccccc3)cc2)OCc2cn(nn2)CCCC1=O,9%,10%,?,-26%,16
Cc1ccc(CCNC(=O)c2cnc3c(-c4ccc(F)cc4)c(C)nn3c2C)cc1,nt,nt,-2%,-6%,nt
Cc1nc2ccccc2n1CCOc1ccccc1,-16%,-25%,?,?,?
COC(=O)c1ccc(CN2CCC(Oc3ccc(C(=O)N4CCCCC4)cc3)CC2)cc1,0%,4%,?,?,9
Cc1cccc(-n2ncc3c2CCCC3NC(=O)CN2CCOC2=O)c1C (stereo unspecified),24%,23%,8%,-1%,16
CCCn1c(Sc2nnnn2-c2ccccc2)n[nH]c1=O,4%,16%,-5%,1%,-2
COCCn1cc(-c2csc(N)n2)c2ccccc21,11%,-2%,?,-15%,-10
OCCCn1c(CCNc2nc(-c3ccc(F)cc3)cs2)nc2cc(C(F)(F)F)ccc21,-10%,-15%,?,?,-69*
COc1ccc(-n2nc(C#N)c(Cl)cc2=O)cc1,13µM*,7.3µM*,4.6µM*,3.3µM*,-106*
O=C1C=C(Nc2ccc(O)cc2)CC(c2ccco2)C1 (stereo unspecified),?,?,23µM*,21µM*,12
CC1CCCC(NC(=O)C2N(CCCN3CCCC3)C(=O)C3C(C(=O)Nc4cccc(Cl)c4)C4C=CC32O4)C1C (stereo unspecified),-29%,-22%,?,-2%,-57*
COc1cc(CCC(=O)OCC(=O)NCCc2ccc(S(N)(=O)=O)cc2)cc(OC)c1OC,9%,16%,10%,9%,-10
COc1ccc(OCC(=O)OCc2cc(=O)n3nc(-c4cccs4)sc3n2)cc1,nt,nt,-10%,-11%,nt
O=C(c1ccc(S(=O)(=O)c2ccc(F)cc2)c([N+](=O)[O-])c1)N1CCCCCC1,?,-21%,2.3µM*,3.3µM*,-103*
CCN(CC)c1cc(C)c(/C=C/c2ccnc3ccccc23)cc1C,nt,nt,13µM*,10µM*,nt
COc1cc(C(=O)NC2CCCCCCC2)cc(OC)c1OC,7%,19%,?,21%,41
Cc1ccccc1C(=O)Nc1ccc(N2CCN(C(=O)c3ccco3)CC2)cc1,5%,14%,?,-16%,?
CCOc1ccc(CCNC(=O)c2c(C)nn(-c3ccccc3)c2Cl)cc1OCC,-7%,-7%,?,16µM*,26
Cc1ccc(S(=O)(=O)N2[C@@H](c3ccc(F)cc3)C(C(=O)O)=CC[C@H]2c2cccc(C)c2)cc1,-3%,16%,4%,7%,23
C/C(=N\Nc1cc(-c2ccccc2)nc(-c2ccccc2)n1)c1ccc(O)c(C)c1,23µM*,?,?,?,-27
O=C(c1cnc(N2CCN(c3ncccn3)CC2)c2ccccc12)N1CCN(c2ncccn2)CC1,-28%,-17%,15µM*,15µM*,-54*
CC(=O)c1cccc(Nc2nc(-c3cccnc3)cs2)c1,?,-22%,?,?,-88*
SMILES,HT1080 IDH1KD tx,HT1080NT lethal,TDP1 cell noCPT,TDP1 cell CPT,IL1B secr inh
CC1(C)Cc2ccccc2C(=O)N1,4%,4%,-3%,-1%,4
O=C(NCCSc1c(-c2ccc(Cl)cc2)[nH]c2ccccc12)c1ccc(S(=O)(=O)N2CCOCC2)cc1,nt,nt,3.7µM*,3.7µM*,nt
O=S(Cc1ccc(Br)cc1)Cc1nnc(SCc2ccc(Cl)cc2)n1-c1ccccc1 (stereo unspecified),-22%,-3%,18µM*,16µM*,-68*
CCOc1ccccc1NC(=O)CN(c1ccc(C)cc1)S(=O)(=O)c1c(C)n[nH]c1C,?,?,?,?,-95*
c1ccc(Nc2nc(-c3ccccn3)cs2)cc1,-3%,-1%,7.3µM*,13µM*,?
COc1ccc2ccc3cccc[n+]3c2c1,-18%,-12%,-5%,5%,-8
CCS(=O)(=O)c1oc(-c2ccc(F)cc2)nc1S(=O)(=O)c1ccccc1,nt,nt,0.58µM*,0.26µM*,nt
COc1ccccc1-c1cn[nH]c1-c1ccc(OCc2ccccc2)cc1O,?,-18%,?,0%,-99*
Cc1ccccc1Nc1nc(N)nc(CSc2nc3ccccc3c(=O)n2C)n1,-29%,-17%,8.2µM*,9.2µM*,-53*
Oc1c(C(Nc2ccccn2)c2cccnc2)cc(Cl)c2cccnc12 (stereo unspecified),?,?,5.2µM*,4.6µM*,44
Cc1ccc(Cl)cc1N1CCN(CCCNC(=O)Cn2ncc3c([nH]c4ccccc43)c2=O)CC1,nt,nt,8.2µM*,15µM*,nt
CCOc1ccc(N2CC(c3nc4ccccc4n3CCCOc3ccc(OC)cc3)CC2=O)cc1 (stereo unspecified),nt,nt,8.2µM*,?,nt
Cc1ccc(Nc2cc(C)nc(-c3ccccc3O)n2)cc1,-29%,?,?,?,-13
CN/N=C(\Cc1nc2ccccc2[nH]1)c1ccc([N+](=O)[O-])cc1,-13%,-8%,?,?,?
COc1cccc(N(C(=O)Cn2nnc(-c3ccc(Cl)cc3)n2)C(C(=O)NCC2CCCO2)c2ccc(C)cc2)c1 (stereo unspecified),5%,0%,21µM*,16µM*,-9
Cc1nc2c(C(=O)NCCCN(CC(C)C)CC(C)C)cnn2c(C)c1Cc1c(F)cccc1Cl,nt,nt,21µM*,23µM*,nt
Cc1c(-c2ccc(F)cc2)nc(N)c(C#N)c1-c1ccco1,13µM*,?,4%,-9%,3
Cc1cc2oc(C(=O)Nc3nc(-c4ccccc4)ns3)c(C)c2cc1Cl,nt,nt,-91%,?,nt
CCC(CC)C(=O)c1c[nH]c(C(=O)NCc2ccc(F)cc2)c1,0%,1%,-27%,-26%,-16
CC1(C(=O)NS(=O)(=O)c2cccc(Cl)c2)CCN1C(=O)C/C=C/c1ccccc1 (stereo unspecified),?,?,-9%,-14%,2
N#Cc1ccc(NC(=O)CSc2cn[nH]n2)cc1,-19%,-2%,-6%,4%,-11
O=C(Cn1cc(C(F)(F)F)ccc1=O)OCC(=O)c1ccc[nH]1,3%,-6%,?,?,4
CCn1c(/N=C/c2ccccc2NS(=O)(=O)c2ccc(C)cc2)nc2ccccc21,-11%,-16%,?,29µM*,-10
CCCOc1ccc(C2c3c(oc4ccc(F)cc4c3=O)C(=O)N2CCc2ccc(OC)cc2)cc1 (stereo unspecified),nt,nt,-28%,1%,nt
